Reference: the supplement of paper PMC10105736
A number with no mark means an inactive call.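 How the source made its calls: active = MAPPIT score above the 99th percentile of random reference set scores in the same batch; inactive = at or below it.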

Columns and labels:
Assay in all cases: MAPPIT interaction score (arbitrary units); higher = stronger binary interaction signal, active = hit call of the paper
CG12567 = conditions: pair source set: RRS
CG14664 = conditions: pair source set: RRS
DIP1 = conditions: MAPPIT configuration: N-N; pair source set: screen_2
GstZ2 = conditions: pair source set: RRS
CG12343 = conditions: MAPPIT configuration: N-N; pair source set: DPIM
CG12307 = conditions: MAPPIT configuration: N-C; pair source set: screen_3
CG5151 = conditions: MAPPIT configuration: N-N; pair source set: Curagen_high_conf
Npl4 = conditions: MAPPIT configuration: N-N; pair source set: Finley_Y2H
PAN3 = conditions: MAPPIT configuration: N-N; pair source set: Finley_Y2H
Sxl = conditions: MAPPIT configuration: N-N; pair source set: Finley_Y2H
mxt = conditions: MAPPIT configuration: N-N; pair source set: screen_1
CG12863 = conditions: MAPPIT configuration: N-N; pair source set: Curagen_high_conf
CG12576 = conditions: MAPPIT configuration: N-C; pair source set: screen_4
CG13887 = conditions: MAPPIT configuration: N-C; pair source set: screen_3
CG6845 = conditions: MAPPIT configuration: N-C; pair source set: screen_4
Tim17b2 = conditions: MAPPIT configuration: N-C; pair source set: screen_4
CG12470 = conditions: MAPPIT configuration: N-N; pair source set: Finley_Y2H
CG12768 = conditions: MAPPIT configuration: N-N; pair source set: Curagen_low_conf
CG8281 = conditions: MAPPIT configuration: N-N; pair source set: screen_1
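Further: HEK293T cells with Epo stimulation, STAT-responsive firefly luciferase reporter, fold induction versus unstimulated cells divided by the larger fold induction of two negative controls lacking either bait or prey.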

B1: Adar (protein)
chain: MKFDSRVMLNSANNNSPQHPVSAPSDINMNGYNRKLPQKRGYEMPKYSDPKKKMCKERIPQPKNTVAMLNELRHGLIYKLESQTGPVHAPLFTISVEVDGQKYLGQGRSKKVARIEAAATALRSFIQFKDGAVLSPLKPAGNLDFTSDEHLENGIENLSSSKMFEIIQTMLTEKLSNPTSLEQPTFCMSQNVSKSAITVDGQKKVPDKGPVMLLYELFNDVNFECINIDGAQNNCRFKMTVTINEKKFDGTGPSKKTAKNAAAKAALASLCNISYSPMVVPQKNVPLPIDDKSSSMELPQIHADTIGRLVLEKFMEVIKGQEAYSRRKVLAGIVMTENMNFCEAKVISVSTGTKCVSGEHMSVNGAVLNDSHAEIVSRRCLLKYLYAQLDLQCNQATAYQSIFVRNTDGQYPYKLKSGVHFHLYINTAPCGDARIFSPHENDTGVDKHPNRKARGQLRTKIESGEGTIPVKSSDGIQTWDGVLQGQRLLTMSCSDKIARWNIVGIQGSLLSSIIEPVYLHSIVLGSLLHPEHMYRAVCGRIEKSIQGLPPPYHLNKPRLALVTSAEPRNQAKAPNFGINWTIGDTELEVVNSLTGRTIGGQVSRITKQAFFVKYGFLMANLPGILVRKVTTDYGQTKANVKDYQIAKLELFSAFKREDLGSWLKKPIEQDEFGLAE
CG12567; MAPPIT configuration: N-C
  MAPPIT interaction score: 0.742
CG12567; MAPPIT configuration: N-N
  MAPPIT interaction score: 1.87
CG14664; MAPPIT configuration: N-C
  MAPPIT interaction score: -0.248
CG14664; MAPPIT configuration: N-N
  MAPPIT interaction score: 0.297
DIP1
  MAPPIT interaction score: -0.0973
GstZ2; MAPPIT configuration: N-C
  MAPPIT interaction score: 0.124
GstZ2; MAPPIT configuration: N-N
  MAPPIT interaction score: -0.194

B2: CG8745 (protein)
chain: MPFAHEQLNLVASEQLSKTETIKLRNQHIGQACQLFYRSDPLKIVRGQGQYMFDEEGTRYLDCINNVAHVGHCHPEVVRAGALQMATISTNNRFLHDELVQCARTLTSKMPEPLSVCFFVNSGSEANDLALRLARNFTKRQDVITLDHAYHGHLQSVMEVSPYKFNQPGGEAKPDYVHVAPCPDVYGGKFTDKMYPDADMGALYAQPIEEICQKQLAKGQGVAAFIAESLQSCGGQILPPAGYFQAVYDAVRSAGGVCIADEVQVGFGRVGSHYWAFETQNVIPDIVCVAKPMGNGHPVGAVVTTPEIAQAFHATGVAYFNTYGGNPVSCAIANAVMRVIEEEGLQQKALVLGDYLLEECNRLKQEFECIGDVRGAGLFVGIELVQDRKERIPDKKAAHWVVNRMKQLHRVLVSSDGPNDNVIKLKPPMCFNRENADEFLLGFRECLTAVMQERLASATSAAMAATSGVIATATETLANKTKLFERQDRLIKSV
CG12343
  MAPPIT interaction score: 0.219

B3: CycG (protein)
chain: MSVPVRYSSAAAEYAAEVDCELESTLQQQQQLHLQQQYEQYQHYQYQREQDIAYYCQLQAARQQEQLMQQRTSMSSSVMPGLALPQDHQDHPAALLNGPHNNNIGLAMDAHSINAILVDDEQPSTSAQAAAAAAASAGGSAGAGSGSGLGGAIGGGKLANGINRNAEMPTDWMRIADEGRYGTPGAAGLEYQKYEQQQQLEDLAESEAGAVGGASNNNGESSSSLKKLEDQLHALTSDELYETLKEYDVLQDKFHTVLLLPKESRREVTAGGRDGSAYVLRCLKMWYELPSDVLFSAMSLVDRFLDRMAVKPKHMACMSVASFHLAIKQLDLKPIPAEDLVTISQCGCTAGDLERMAGVIANKLGVQMGHAPITSVSYLRIYYALFRNLAKEIGGDFFKFYQQLIKLEELENRLEILMCDVKTTVITPSTLALVLICLHLDFHIKESYTRGSPELKHVFEYILFLQQYMRIPDRVFTCGFSIVSGILSHYNGQNKAPYKQRLVWKLSSRTLRVLRPINRFSSDLPTIEEGIPNALDDGLRSRTESISSEEEEDWPTSPIIPIFEQC
CG12307
  MAPPIT interaction score: 0.375
CG5151
  MAPPIT interaction score: 0.112
Npl4
  MAPPIT interaction score: 3.83 (active)
PAN3
  MAPPIT interaction score: 0.781
Sxl
  MAPPIT interaction score: 1.86
mxt
  MAPPIT interaction score: -0.277

B4: Rab26 (protein)
chain: MASTAVGLGGGEGDPGAGGPPAGSAHPDDASSMSDDVFEDAETTQARIEELRRRPFGDGSYNPPAAPASVSASITTTTTQQQQQHHNPSHHHQSSHHQPSHHHHHHHHSQLSLTGSHHYHDDAIMAPVQRSATGYPGYRPSREAMQMYAYGTDDYDDDYNDGWRSYRYDEVDMHPAPSNAHQQPFDDTVNHKTILLGDSGVGKTSFLVKYNTGEFRLGSFSATVGIALTNKVVVVDGTRVKLQIWDTAGQERFRSVTHAYYRDAHALLLLYDVTNKTTYDNIRAWLGEIREYAQEDVVIVLIGNKADCSGSERQVKREDGERLGREHNVPFMETSAKTGLNVELSFTAVARQLKSRGYEHGDDGKFNVHDFVRDNTKARSVCAQCRNM
CG12863
  MAPPIT interaction score: 1.43

B5: Tsf2 (protein)
chain: MASSLVFVALVGALCFTLANAQHHYDEHKTTRMVWCTKSQAEQYKCQNLTVAIERDRALFDEVFLNLTCFMAYSADECIHHIDREKAHITTLDAGDVFTAGRYNSLIPIMQEKLEGGFADYQSVAVIKKGSLPDLNNLRDMRNKRVCFPWVGSLAGWIVPIHTLQREGGMEVVDCNNQVKTAASYFNNSCAVYSLSDKHNPIGDNSDKLCTLCTGKIPGGRCSSADPYFGYEGAFKCLLEKGDVAFLRHSTVNEMLQTTEFKNIAPDTFELLCRDGRRASINDYRQCNWGQVPADAIVTSSARSFSDRKQYQQFLKRIAELYSDGTRDDQSRQGGQSFNSRNNINDQNAYGQFDNNDPYRTQNQYDQYRSERLDSSFAEERNQQDGTNTSILYEKFRIFESKRYGKPNLLFQDSSRALTVIPEDDQSFTKYLGPAINFIYGIRECPVPAMTLCVTSENELDKCIKMRTALKAHLLKPELICKKMHSHINCMQFIEAGKADISVFDAGDVYTGGLNYDLVPFMSEVYNLGEPEYYVVAVAKEDDPDTELTYLKGKNTCHTGINTAAGWTYPMALFISNGWIRPYGCDSVRAAAEYFTKSCVPGAISNEYNTGVPYDSMCDLCHGTSYRYCRRDASEEYYGHTGAFRCLVEGGGHVAFMKHTTVMESTGGKRKEWWARNALNDDFELLCTDGTRAEIQDYKRCNLGKVKANAVVTRGGVNYNETQMNAYINLLTYAQQLYGRKEVDAFSFSMFSSPIGHYDLIFQDATRQLQVIPPNKRRYDAYLGSDFMRARRITDCYAGASQLALSVGLLLVGSLVAML
CG12576
  MAPPIT interaction score: 0.0626
CG13887
  MAPPIT interaction score: -0.181
CG6845
  MAPPIT interaction score: 0.127
Tim17b2
  MAPPIT interaction score: 0.851

B6: SNRPG (protein)
chain: MSKAHPPEVKKYMDKRMMLKLNGGRAVTGILRGFDPFMNVVLDDTVEECKDNTKNNIGMVVIRGNSIVMVEALDRV
CG12470
  MAPPIT interaction score: 2.32

B7: dod (protein)
chain: MPDAEQLPDGWEKRTSRSTGMSYYLNMYTKESQWDQPTEPAKKAGGGSAGGGDAPDEVHCLHLLVKHKGSRRPSSWREANITRTKEEAQLLLEVYRNKIVQQEATFDELARSYSDCSSAKRGGDLGKFGRGQMQAAFEDAAFKLNVNQLSGIVDSDSGLHIILRKA
CG12768
  MAPPIT interaction score: 0.142
CG8281
  MAPPIT interaction score: -0.114
